Our source for the Potency and activity change, positive = activation values is PubChem BioAssay (Tox21).

Structures are written as SMILES. Several values for one entry are separate records, joined by “and”; a condition that tells them apart may be missing. Equal values may be shown once. Values without a mark were called inactive. Results filed as inconclusive are left out. Activity calls are given as the source filed them. Unless noted, calls follow the shape of the dose curve; as a rule, active = well fitted curve in the direction sought with a large enough effect in the repeat runs; inconclusive = weak or mixed curves; inactive = no such curve, though single readings can be large; an effect the other way counts as inactive or inconclusive.

Experiment [1] in a line: qHTS assay to identify small molecule agonists of the hypoxia (HIF-1) signaling pathway - cell viability counter screen (AID 1224844; calls by dose curve; also: nearly all actives have a fitted effect of over 50% in size). The method, boiled down: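 CellTiter-Glo luminescence read-out, 30 min RT, taken in the same wells as the beta-lactamase HRE reporter assay; HRE-bla ME-180 cells, 0.5% dialyzed FBS, 17 hr compound treatment at 37C, 5% CO2.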
Background: Quantitative high-throughput screening tests each substance at several concentrations.

Experiment [2] in a line: qHTS assay to identify small molecule agonists of H2AX - cell viability counter screen (AID 1224847; calls by dose curve; also: nearly all actives have a fitted effect of over 30% in size; also: potency is read from the fitted curve at half-maximal effect). The gist of the method:
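Counter-screen for viability: CellTiter-Glo ATP luminescence read after 3 h compound treatment (15-point titration, 0.76% DMSO final) of CHO-K1 cells at 37C, with 30 min room-temperature reagent incubation.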

Experiment [3] in a line: qHTS RealTime-Glo MT Cell Viability Assay in HepG2 cells - 24 hour (AID 1224867). Also: nearly all actives have a fitted effect of over 50% in size. The method, boiled down:
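Cells + NanoLuc/prosubstrate dispensed (600 cells/well) → 5 h at 37 C/5% CO2 → compounds in DMSO transferred → 40 h incubation at 37 C, luminescence read at 0, 8, 16, 24, 32, 40 h.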

The nature of experiment [4]: qHTS RealTime-Glo MT Cell Viability Assay in HEK293 cells - 32 hour (AID 1224868). Also: nearly all actives have a fitted effect of over 50% in size. Also: potency is read from the fitted curve at half-maximal effect. The gist of the method:
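Tox21 10K qHTS, HEK293, 600 cells/well, RealTime-Glo reagent co-dispensed with cells; 5 h preincubation, compound by pintool, 37 C, luminescence at 0–40 h.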

The nature of experiment [5]: qHTS RealTime-Glo MT Cell Viability Assay in HepG2 cells - 40 hour (AID 1224870). Also: nearly all actives have a fitted effect of over 50% in size. The method, boiled down:
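Real-time viability: cells seeded at 600 per well together with NanoLuc and cell-permeant prosubstrate, compounds added after 5 h incubation. Luminescence tracked at 0, 8, 16, 24, 32 and 40 h of exposure.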

A short description of experiment [6]: qHTS assay to identify small molecule agonists of the hypoxia (HIF-1) signaling pathway (AID 1224846; active = well fitted activation curve with a large enough effect in the signal ratio in the repeat runs, not every such curve was filed as active; the % refers to the signal ratio). The method, boiled down: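 Beta-lactamase FRET read-out (CCF4-AM substrate) from ME-180 cells carrying an HRE-driven bla reporter, after 17 hrs compound exposure at 37C/5% CO2. Cells were seeded at 2,000 per well in 0.5% dialyzed FBS medium and preincubated 5 hrs.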

Experiment [7] in a line: qHTS assay to identify small molecule antagonists of the estrogen related receptor (ERR) signaling pathway from Tox21 library (AID 1224848). Also: nearly all actives have a fitted effect of over 50% in size. Also: potency is read from the fitted curve at half-maximal effect. The gist of the method:
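Luciferase luminescence (ONE-Glo, 30 min room temperature) was the read-out. Cells of the NTP-supplied ERR line, 2,000 per well, were given 6 h at 37 C before compound addition in DMSO and 18 h exposure at 37 C.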

Experiment [8] in a line: qHTS assay to identify small molecule agonists of the estrogen related receptor (ERR) signaling pathway from Tox21 library (AID 1224849; calls by dose curve; also: nearly all actives have a fitted effect of over 15% in size). Conditions: ERR reporter cell line, ONE-Glo luciferase, 18 h; at 92.4 µM (top of the series) unless noted. The gist of the method:
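Luminescence readout (ONE-Glo, 30 min RT) after 18 h compound exposure at 37 C of NTP-supplied ERR reporter cells; cells were plated 6 h before compound addition by pin tool.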

The nature of experiment [9]: A CellTox Green Cytotoxicity Assay to monitor cytotoxicity in HEK293 cells - 0 hour (AID 1224869). Also: nearly all actives have a fitted effect of over 50% in size. Also: potency is read from the fitted curve at half-maximal effect. The gist of the method:
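Read-out: fluorescence of a cell-impermeant cyanine dye staining DNA of dead cells, proportional to cytotoxicity. HEK293, 600 cells/well with reagent, compound (23 nL DMSO) added after 5 h; reads at 0, 8, 16, 24, 32, 40 h.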

Experiment [10] can be described thus: qHTS assay to identify small molecule agonists of H2AX (AID 1224845; active = well fitted activation curve with a large enough effect in the signal ratio in the repeat runs, not every such curve was filed as active; the % refers to the signal ratio; also: potency is read from the fitted curve at half-maximal effect). The method, boiled down:
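Phospho-H2AX Ser139 measured by HTRF (ex 320 nm; em 665 and 620 nm) after 24 hr antibody incubation. Compounds, 15 concentrations, 0.76% DMSO, were applied to CHO-K1 cells for 3hr at 37C before lysis.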
% is scaled to controls: 0 for no effect and ±100 for the full control effect.

For `C[N+]1(C)CCC(OC(=O)C(O)(c2ccccc2)C2CCCC2)C1` (stereo not given), the Potency result in experiment [1], in [2], in experiment [3], in experiment [4] and in experiment [5] was “inactive” throughout.

For the molecule `COc1ccc(C(=O)Nc2nc3ccccc3c(NCc3ccccc3)c2C#N)cc1`, the Potency result in [6], in [2], in experiment [7], in experiment [9] and in experiment [5] was “inactive” in each case. Besides, in experiment [8], the activity change, positive = activation is -5.4%.

Consider `CCN(CC)c1ccc2c(-c3ccccc3C(=O)O)c3ccc(=[N+](CC)CC)cc-3oc2c1`, for which the Potency result in experiment [6] is “inactive”. In addition, the Potency in [2] is 40.1 µM (active); in [7] it was 27.3 µM (active); in [4], 21.9 µM (active); in experiment [9] it was 21.9 µM (active). Further, in experiment [8], the activity change, positive = activation is -49.3%.

With `CN(C)CCCN1c2ccccc2Sc2ccccc21`, the Potency result in experiment [2], in [7], in [3] and in [5] was “inactive” in each case. The activity change, positive = activation in [8] was 7.95% [at 42.5 µM].

`O=S(c1cc(Cl)cc(Cl)c1O)c1cc(Cl)cc(Cl)c1O`: the Potency result in experiment [10], in [7], in experiment [4], in experiment [9] and in experiment [5] was “inactive” in each case.

On to `C=CC(=O)OCCOCCOCCOCCOC(=O)C=C`, for which the Potency in experiment [10] was 50.8 µM (active) and 50 µM (active); in experiment [4], 34.8 µM (active) and 24.3 µM (active). The Potency result in [9] was “inactive”.
